KB-V1 cytotox = qHTS assay for MDR1-selective chemotherapeutics: Primary screen using the drug-selected MDR subline cells KB-V1. AID 1347076, 2019. KB-V1 MDR cells viability, CellTiter-Glo, 72 h. Potency, µM (titrated, usually from 46.1 µM), hits mostly cytotoxic. 400,000 compounds, 3.4% hits; note: % is set by controls: 0 for no effect and ±100 for the full control effect; nearly all actives have a fitted effect of over 60% in size
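Following 72 h at 37 degrees C with compound, KB-V1 cell viability was read by CellTiter-Glo luminescence, medium being phenol-red-free DMEM plus 10% FBS; concentration-response parameters came from normalized, curve-fitted qHTS data.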
HT1080 IDH1KD tx = qHTS for induction of synthetic lethality in tumor cells producing 2HG: qHTS for the HT-1080-IDH1KD cell line; 360,000 compounds, 2% hits; Potency, µM (highest dose often 46.1 µM), without a hit: at the top dose activity, negative = toxicity, actives largely listed as cytotoxic; HT-1080 IDH1 knockdown viability, ATP luminescence, 48 h; AID 686971, 2013;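 note: 0% = DMSO wells and -100% = cell-free medium wells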
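CellTiter-Glo luminescence after 48 h compound exposure at 37 degrees C of IDH1-knockdown HT-1080 cells in 5% FBS RPMI. %Activity scaled between DMSO wells and cell-free media wells, with curves fitted and assigned curve classes.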
HT1080-NT tox = qHTS for induction of synthetic lethality in tumor cells producing 2HG: qHTS for the HT-1080-NT fibrosarcoma cell line. HT-1080-NT fibrosarcoma viability, CellTiter-Glo ATP luminescence, 48 h. Potency, µM (series often up to 46.1 µM), without a hit: at the top dose activity, negative = less viability, most hits filed as cytotoxic. 360,000 compounds, 1.6% hits;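 note: NT is the 2HG producing partner of a matched IDH1 knockdown line; 0% = DMSO-treated cells and -100% = media-only wells without cells; nearly all actives have a fitted effect of over 55% in size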
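Compounds were tested in concentration-response format on HT-1080-NT cells for 48 hours at 37 degrees C. Cell viability came from CellTiter-Glo luminescence; curves were classified by r2, response magnitude and activity.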
TGFb SMAD3 inh = qHTS for Inhibitors of TGF-b; HepG2 CAGA-GFP TGF-b/SMAD3 reporter, GFP fluorescence, 18 h; TGF-beta stimulated, 500 pg/mL final; Potency, µM (highest dose often 46.1 µM), inactives show at the top dose activity, negative = inhibition, most hits filed as inhibitors; 410,000 compounds, 1.2% hits; AID 588855, 2011; note: % is set by controls: 0 for no effect and ±100 for the full control effect; nearly all actives have a fitted effect of over 65% in size
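HEPG2 CAGA-GFP cells (1000/well, DMEM with 1% FBS) were pre-incubated 2 h at 37 degrees C, given compound by pin tool, then stimulated with TGF-beta at 500 pg/mL final for 18 h before per-cell GFP fluorescence imaging.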
HepG2 tox = qHTS for Inhibitors of TGF-b: Cytotox Counterscreen. 410,000 compounds, 0.76% hits. HepG2 CAGA-GFP viability, ATP luminescence, 18 h. Potency, µM (series often up to 46.1 µM), inactives show at the top dose activity change, negative = cytotoxicity, hits mostly cytotoxic
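CellTiter-Glo luminescence gave cytotoxicity after 18 hours at 37 degrees C. The cells were HepG2 CAGA-GFP in 1% FBS DMEM, stimulated with 500 pg/mL TGF-beta after compound addition. %Activity was normalised to no-cell wells (complete cell-killing) and DMSO (no toxicity), and curves were fitted and classified.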
KB-3-1 tox = qHTS assay for MDR1-selective chemotherapeutics: Primary screen using the parental adenocarcinoma cell KB-3-1. 400,000 compounds, 1.4% hits. Potency, µM (top dose mostly 46.1 µM), hits mostly cytotoxic. KB-3-1 viability, CellTiter-Glo ATP luminescence, 72 h; note: % is set by controls: 0 for no effect and ±100 for the full control effect; nearly all actives have a fitted effect of over 60% in size
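Viability of parental KB-3-1 cells, measured by CellTiter-Glo luminescence, followed a 72 h incubation at 37 °C with pinned compounds in phenol-red-free DMEM containing 10% FBS.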
* hit, by the source's call; i = inactive; ? = inconclusive; nt = not tested or not shown; ! = a repeat was not active; [ ] = dose if it differs, or a comment. This is a sample that favours compounds with a hit; in the whole collection about 6.6% have one here. Calls come from the whole dose curve; as a rule, active = well fitted curve in the direction sought with a large enough effect; inconclusive = small, poorly fitted or top-dose-only effect, or another doubt; inactive = no such curve, though single readings can be large; an effect the other way counts as inactive or inconclusive. Potency is the fitted concentration of half-maximal effect.

SMILES	KB-V1 cytotox	HT1080 IDH1KD tx	HT1080-NT tox	TGFb SMAD3 inh	HepG2 tox	KB-3-1 tox
CN(C)CCCN1c2ccc3ccccc3c2Sc2cccc(Cl)c21	15µM*	?	-20%	?	-115%	?
CCN(CC)S(=O)(=O)c1ccc(OC(C)C)c(NC(=O)C2=COCCO2)c1	7.3µM*	7%	-1%	-12%	1%	i
COc1ccc2[nH]c3c(c2c1)CCNC3=O	?	nt	nt	-7%	-17%	?
COCCN1C(=O)C(=O)/C(=C(/O)c2ccc(S(=O)(=O)N3CCOCC3)cc2)C1c1cccc([N+](=O)[O-])c1 (stereo not given)	?	24%	?	2%	15%	i
C=C1C(=O)C23CCC4C(C)(C(=O)OC)CCCC4(C)C2CCC1(O)C3 (stereo not given)	18µM*	2.3µM*	9.2µM*	3.2µM*	2.8µM*	?
COc1ccc2[nH]c(=S)[nH]c2c1	i	20%	15%	0%	3%	i
NC(=S)NN=C1c2cc(Cl)ccc2-c2c1cc(Cl)cc2[N+](=O)[O-]	15µM*	7%	7%	?	2%	6.5µM*
CNC(=O)c1ccc(Nc2nc(-c3ccccc3)nc3ccccc23)cc1	?	18µM*	18µM*	9%	-46%	i
CC(C)OC(=O)c1ccc(NCc2cc(O)ccc2O)cc1	?	18µM*	21µM*	?	2%	?
CCCN1CCN(C(=O)c2ccc(S(=O)(=O)N(C)c3ccccc3OC)cc2)CC1	i	0%	-3%	1%	1%	i
CN(Cc1cnc2nc(N)nc(N)c2n1)c1ccc(C(=O)NC(CCC(=O)O)C(=O)O)cc1C(F)(F)F (stereo not given)	?	0.15µM*	?	-25%	-63%	0.013µM*
CC(C(=O)NCC(=O)Nc1ccc(F)c(F)c1F)N1CCN(c2ccc(O)cc2)CC1 (stereo not given)	i	?	?	-5%	-11%	?
Cc1ccc(CN2CCCC2(C)C(=O)NC(C)C)cc1 (stereo not given)	i	21%	11%	25%	-1%	i
Cn1c(=O)c2c(nc(NCc3ccccc3)n2Cc2ccc(Cl)c(Cl)c2)n(C)c1=O	18µM*	nt	nt	?	-45%	?
Cc1sc2ncnc(Sc3nnnn3-c3ccccc3)c2c1C	?	7.1µM*	10µM*	13µM*!	10µM*!	?
COc1ccc(C(CNC(=O)c2cccc(S(=O)(=O)Nc3cccc(C)c3)c2)N2CCOCC2)cc1 (stereo not given)	21µM*	-11%	1%	-4%	3%	i
CCOC(=O)CC1(C)Sc2ccccc2N1S(=O)(=O)c1ccc(C)cc1 (stereo not given)	?	-21%	-29%	nt	nt	?
Cc1ccc(NC(=O)COc2cccc(Oc3ccccc3)c2)cc1S(=O)(=O)N1CCOCC1	12µM*	-11%	-10%	?	-9%	16µM*
Cc1ccc(CSCCNC(=O)c2ccc(Cl)c(S(=O)(=O)N3CCOCC3)c2)cc1	3.7µM*	-25%	-2%	?	-27%	21µM*
COc1ccc(N2CCN(S(=O)(=O)c3ccc(C4CCCCC4)cc3)CC2)cc1	i	nt	nt	-13%	-5%	i
CCCn1c(CN2CCN(C(=O)OCC)CC2)nc2cc(NC(=O)CC)ccc21	?	5.8µM*	7.3µM*	?	1%	9.2µM*
CN(C(=O)c1cccc(NC(=O)Cc2ccc(NC(=O)C3CCCN(C(=O)CCc4ccccc4)C3)cc2)c1)C1CCCC1 (stereo not given)	i	-18%	-22%	?	2%	6.5µM*
CC1CCc2c(sc3nnn(CC(=O)Nc4cccc(C(F)(F)F)c4)c(=O)c23)C1 (stereo not given)	i	nt	nt	?	-21%	i
COc1cccc(N2CCN(C(=O)c3cnc4c(-c5ccc(F)cc5)c(C)nn4c3C)CC2)c1	i	nt	nt	-13%	-21%	i
O=C(Cc1ccccc1)N(Cc1cccnc1)c1nc2c(F)cccc2s1	i	nt	nt	1.6µM*	-35%	?
SMILES	KB-V1 cytotox	HT1080 IDH1KD tx	HT1080-NT tox	TGFb SMAD3 inh	HepG2 tox	KB-3-1 tox
COCCCNC(=O)C1CCN(c2nc3ccc(Cl)cc3[nH]2)CC1	?	nt	nt	0%	-5%	i
Nc1nnc(-c2ccc([N+](=O)[O-])o2)s1	i	-18%	23µM*	?	-99%	?
CC(=O)c1ccc(NC(=O)CCc2c(C)nn(-c3ccc4nncn4n3)c2C)cc1	nt	nt	nt	0%	-10%	nt
Cc1ccc(C)c(C(=O)c2ccccc2NC(=O)c2ccccn2)c1	?	21µM*	?	-17%	-11%	?
Cc1ccccc1-c1nc(CS(=O)(=O)CC(=O)N2CCN(c3ccccc3)CC2)c(C)o1	?	nt	nt	?	-28%	i
CC(C)NC(=O)CCC(=O)N1Cc2ccccc2Oc2ncccc21	?	nt	nt	3%	6%	i
CCOC(=O)c1c(CN2CCOCC2)n(-c2ccccc2)c2cc(Br)c(OC)cc12	18µM*	?	-17%	?	-6%	?
CCOc1ccccc1NC(=O)/C=C/C(N)=O	i	2.8µM*	?	?	-38%	i
CCOc1ccc(C(NC(C)=O)c2cc(Cl)c3cccnc3c2O)cc1 (stereo not given)	i	nt	nt	3.2µM*	-59%	i
COc1cc(CNC[C@H]2O[C@@H](n3ccc(N)nc3=O)[C@H](O)[C@@H]2O)ccc1OCc1cccc(Cl)c1	i	0%	2%	0%	6%	i
CCOc1ccc(CSC(=N)N)cc1	?	-1%	-7%	-4%	-3%	i
COc1ccc(C(C(=O)NCc2ccccc2)n2c(=O)c(-c3ccco3)nc3ccccc32)cc1 (stereo not given)	?	21µM*	?	nt	nt	?
CN(CCO)c1nc(-c2cccs2)nc2ccccc12	nt	-21%	-24%	nt	nt	nt
